# Reference: ChEMBL document CHEMBL1961873, “Compounds: GSK PKIS; Assays: Nanosyn kinase panel” (2012)
# Key:
# [1] = biological target: T1, Ephrin type-B receptor 2 (Homo sapiens) (UniProt P29323); settings: at 1 µM
# T1 sequence (whole entry): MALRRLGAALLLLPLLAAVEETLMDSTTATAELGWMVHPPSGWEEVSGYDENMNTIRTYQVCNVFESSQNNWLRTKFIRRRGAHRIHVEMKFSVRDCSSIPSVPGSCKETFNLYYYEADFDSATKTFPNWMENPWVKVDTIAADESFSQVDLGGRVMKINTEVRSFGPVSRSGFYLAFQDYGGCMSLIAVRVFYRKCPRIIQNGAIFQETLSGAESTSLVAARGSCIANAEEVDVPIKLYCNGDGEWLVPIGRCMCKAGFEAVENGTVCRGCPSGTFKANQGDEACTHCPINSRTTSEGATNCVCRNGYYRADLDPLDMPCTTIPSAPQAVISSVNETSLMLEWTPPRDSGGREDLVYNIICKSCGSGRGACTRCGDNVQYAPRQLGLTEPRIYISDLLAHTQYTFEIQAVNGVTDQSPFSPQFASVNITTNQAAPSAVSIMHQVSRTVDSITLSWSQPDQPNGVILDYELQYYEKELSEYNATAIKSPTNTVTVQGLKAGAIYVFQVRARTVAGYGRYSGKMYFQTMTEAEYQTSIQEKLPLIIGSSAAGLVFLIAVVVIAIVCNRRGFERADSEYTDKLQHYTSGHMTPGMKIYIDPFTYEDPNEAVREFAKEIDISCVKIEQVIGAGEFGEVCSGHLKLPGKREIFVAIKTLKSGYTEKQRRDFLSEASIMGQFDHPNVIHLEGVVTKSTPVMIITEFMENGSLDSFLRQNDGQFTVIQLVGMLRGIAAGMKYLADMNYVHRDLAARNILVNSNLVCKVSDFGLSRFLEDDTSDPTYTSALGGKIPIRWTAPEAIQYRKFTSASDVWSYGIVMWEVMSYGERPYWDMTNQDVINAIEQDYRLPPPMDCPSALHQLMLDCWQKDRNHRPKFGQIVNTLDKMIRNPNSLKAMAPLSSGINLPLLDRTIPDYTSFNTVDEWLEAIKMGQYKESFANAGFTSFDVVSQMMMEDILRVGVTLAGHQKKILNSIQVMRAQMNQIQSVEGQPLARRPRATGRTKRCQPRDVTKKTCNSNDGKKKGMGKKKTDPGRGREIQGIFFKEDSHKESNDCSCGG
# [2] = biological target: T2, Ephrin type-B receptor 3 (Homo sapiens) (UniProt P54753); settings: at 0.1 µM
# T2 sequence (whole entry): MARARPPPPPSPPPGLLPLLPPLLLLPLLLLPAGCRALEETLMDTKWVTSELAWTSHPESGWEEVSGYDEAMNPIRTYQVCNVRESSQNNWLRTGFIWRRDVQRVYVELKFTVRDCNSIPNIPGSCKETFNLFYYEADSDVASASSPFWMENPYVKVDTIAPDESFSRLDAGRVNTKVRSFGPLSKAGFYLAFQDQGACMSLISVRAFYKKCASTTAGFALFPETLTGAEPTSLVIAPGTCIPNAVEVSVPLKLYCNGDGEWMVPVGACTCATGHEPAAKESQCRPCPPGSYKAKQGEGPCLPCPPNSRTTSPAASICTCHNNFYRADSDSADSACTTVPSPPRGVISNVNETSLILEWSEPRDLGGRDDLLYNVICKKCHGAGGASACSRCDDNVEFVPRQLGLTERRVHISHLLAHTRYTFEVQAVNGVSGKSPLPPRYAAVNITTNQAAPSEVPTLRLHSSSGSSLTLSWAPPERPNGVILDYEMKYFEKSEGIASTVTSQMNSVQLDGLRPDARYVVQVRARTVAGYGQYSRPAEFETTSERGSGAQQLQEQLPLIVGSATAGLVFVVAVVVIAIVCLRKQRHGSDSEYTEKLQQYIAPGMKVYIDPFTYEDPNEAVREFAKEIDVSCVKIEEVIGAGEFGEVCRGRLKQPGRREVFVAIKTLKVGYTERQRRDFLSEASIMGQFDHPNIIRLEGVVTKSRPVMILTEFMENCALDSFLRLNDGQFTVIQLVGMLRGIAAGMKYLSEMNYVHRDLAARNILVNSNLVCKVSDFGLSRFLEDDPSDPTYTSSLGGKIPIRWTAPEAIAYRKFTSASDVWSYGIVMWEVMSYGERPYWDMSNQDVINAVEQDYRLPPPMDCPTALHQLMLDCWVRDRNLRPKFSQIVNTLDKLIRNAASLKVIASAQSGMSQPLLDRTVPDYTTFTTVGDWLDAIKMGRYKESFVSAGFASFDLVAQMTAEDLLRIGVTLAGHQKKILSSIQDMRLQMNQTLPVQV
# [3] = biological target: T2, Ephrin type-B receptor 3 (Homo sapiens); settings: at 1 µM
# [4] = biological target: T3, Ephrin type-B receptor 4 (Homo sapiens) (UniProt P54760); settings: at 0.1 µM
# T3 sequence (whole entry): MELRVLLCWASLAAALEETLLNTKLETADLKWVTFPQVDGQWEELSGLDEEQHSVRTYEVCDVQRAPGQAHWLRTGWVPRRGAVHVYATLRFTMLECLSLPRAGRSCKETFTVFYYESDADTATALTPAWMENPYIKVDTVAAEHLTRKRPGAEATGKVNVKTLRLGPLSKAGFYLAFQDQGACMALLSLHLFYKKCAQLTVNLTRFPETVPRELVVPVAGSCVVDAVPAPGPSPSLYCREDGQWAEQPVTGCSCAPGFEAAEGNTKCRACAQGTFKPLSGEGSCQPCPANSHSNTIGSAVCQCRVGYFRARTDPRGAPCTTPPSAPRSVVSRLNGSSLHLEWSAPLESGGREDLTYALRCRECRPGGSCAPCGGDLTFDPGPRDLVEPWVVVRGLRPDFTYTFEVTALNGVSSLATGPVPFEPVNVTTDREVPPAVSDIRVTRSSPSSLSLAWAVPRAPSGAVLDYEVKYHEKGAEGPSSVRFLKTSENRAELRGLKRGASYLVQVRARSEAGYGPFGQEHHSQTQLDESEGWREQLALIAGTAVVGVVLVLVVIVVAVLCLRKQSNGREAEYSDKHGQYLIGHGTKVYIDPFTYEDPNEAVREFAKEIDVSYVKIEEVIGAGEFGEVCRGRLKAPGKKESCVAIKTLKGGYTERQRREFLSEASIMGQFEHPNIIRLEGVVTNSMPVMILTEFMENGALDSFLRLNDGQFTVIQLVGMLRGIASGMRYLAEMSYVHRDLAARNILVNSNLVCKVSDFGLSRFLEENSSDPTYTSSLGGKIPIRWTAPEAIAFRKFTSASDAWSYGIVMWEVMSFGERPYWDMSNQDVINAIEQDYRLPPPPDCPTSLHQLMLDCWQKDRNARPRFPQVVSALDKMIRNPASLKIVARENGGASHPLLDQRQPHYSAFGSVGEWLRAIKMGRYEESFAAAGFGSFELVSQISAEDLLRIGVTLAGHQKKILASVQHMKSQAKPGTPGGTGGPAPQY
# [5] = biological target: T3, Ephrin type-B receptor 4 (Homo sapiens); settings: at 1 µM
# [6] = biological target: Receptor tyrosine-protein kinase erbB-2 (Homo sapiens) (UniProt P04626); settings: at 0.1 µM
# [7] = biological target: Receptor tyrosine-protein kinase erbB-2 (Homo sapiens) (UniProt P04626); settings: at 1 µM
# [8] = biological target: Receptor tyrosine-protein kinase erbB-4 (Homo sapiens) (UniProt Q15303); settings: at 0.1 µM
# [9] = biological target: Receptor tyrosine-protein kinase erbB-4 (Homo sapiens) (UniProt Q15303); settings: at 1 µM
# [10] = biological target: Tyrosine-protein kinase Fer (Homo sapiens) (UniProt P16591); settings: at 0.1 µM
# [11] = biological target: Tyrosine-protein kinase Fer (Homo sapiens) (UniProt P16591); settings: at 1 µM
# [12] = biological target: Tyrosine-protein kinase Fes/Fps (Homo sapiens) (UniProt P07332); settings: at 0.1 µM
# [13] = biological target: Tyrosine-protein kinase Fes/Fps (Homo sapiens) (UniProt P07332); settings: at 1 µM
# [14] = biological target: Fibroblast growth factor receptor 1 (Homo sapiens) (UniProt P11362); settings: at 0.1 µM
# [15] = biological target: Fibroblast growth factor receptor 1 (Homo sapiens) (UniProt P11362); settings: at 1 µM
# [16] = biological target: Fibroblast growth factor receptor 2 (Homo sapiens) (UniProt P21802); settings: at 0.1 µM
# [17] = biological target: Fibroblast growth factor receptor 2 (Homo sapiens) (UniProt P21802); settings: at 1 µM
# [18] = biological target: Fibroblast growth factor receptor 3 (Homo sapiens) (UniProt P22607); settings: at 0.1 µM
# [19] = biological target: Fibroblast growth factor receptor 3 (Homo sapiens) (UniProt P22607); settings: at 1 µM
# [20] = biological target: Fibroblast growth factor receptor 4 (Homo sapiens) (UniProt P22455); settings: at 0.1 µM;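 note: values are mean percent inhibition of FGFR4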
# Chain of Tyrosine-protein kinase Fer (Homo sapiens) (P16591 whole entry, looked up): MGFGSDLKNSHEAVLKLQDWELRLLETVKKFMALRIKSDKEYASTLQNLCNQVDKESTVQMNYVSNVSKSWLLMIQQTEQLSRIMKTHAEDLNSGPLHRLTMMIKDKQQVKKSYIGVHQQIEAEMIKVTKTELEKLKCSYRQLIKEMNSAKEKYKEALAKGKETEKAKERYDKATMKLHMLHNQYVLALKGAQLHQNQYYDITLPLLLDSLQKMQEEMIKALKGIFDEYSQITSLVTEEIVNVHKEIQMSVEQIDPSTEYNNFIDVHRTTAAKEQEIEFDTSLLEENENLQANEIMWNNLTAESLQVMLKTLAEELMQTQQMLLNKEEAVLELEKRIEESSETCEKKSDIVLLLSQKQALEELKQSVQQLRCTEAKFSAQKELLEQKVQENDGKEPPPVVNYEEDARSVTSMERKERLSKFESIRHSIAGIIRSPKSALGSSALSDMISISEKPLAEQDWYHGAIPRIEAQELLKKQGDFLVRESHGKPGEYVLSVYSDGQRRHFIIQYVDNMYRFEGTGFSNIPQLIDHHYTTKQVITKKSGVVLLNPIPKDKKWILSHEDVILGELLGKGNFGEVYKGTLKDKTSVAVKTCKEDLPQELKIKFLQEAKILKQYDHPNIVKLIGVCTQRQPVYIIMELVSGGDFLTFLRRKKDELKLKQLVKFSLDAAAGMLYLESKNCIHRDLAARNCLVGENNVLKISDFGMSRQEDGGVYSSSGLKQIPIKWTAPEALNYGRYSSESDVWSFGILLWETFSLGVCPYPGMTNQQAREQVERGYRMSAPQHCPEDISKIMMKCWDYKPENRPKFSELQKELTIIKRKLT
# Chain of Tyrosine-protein kinase Fes/Fps (Homo sapiens) (P07332 whole entry): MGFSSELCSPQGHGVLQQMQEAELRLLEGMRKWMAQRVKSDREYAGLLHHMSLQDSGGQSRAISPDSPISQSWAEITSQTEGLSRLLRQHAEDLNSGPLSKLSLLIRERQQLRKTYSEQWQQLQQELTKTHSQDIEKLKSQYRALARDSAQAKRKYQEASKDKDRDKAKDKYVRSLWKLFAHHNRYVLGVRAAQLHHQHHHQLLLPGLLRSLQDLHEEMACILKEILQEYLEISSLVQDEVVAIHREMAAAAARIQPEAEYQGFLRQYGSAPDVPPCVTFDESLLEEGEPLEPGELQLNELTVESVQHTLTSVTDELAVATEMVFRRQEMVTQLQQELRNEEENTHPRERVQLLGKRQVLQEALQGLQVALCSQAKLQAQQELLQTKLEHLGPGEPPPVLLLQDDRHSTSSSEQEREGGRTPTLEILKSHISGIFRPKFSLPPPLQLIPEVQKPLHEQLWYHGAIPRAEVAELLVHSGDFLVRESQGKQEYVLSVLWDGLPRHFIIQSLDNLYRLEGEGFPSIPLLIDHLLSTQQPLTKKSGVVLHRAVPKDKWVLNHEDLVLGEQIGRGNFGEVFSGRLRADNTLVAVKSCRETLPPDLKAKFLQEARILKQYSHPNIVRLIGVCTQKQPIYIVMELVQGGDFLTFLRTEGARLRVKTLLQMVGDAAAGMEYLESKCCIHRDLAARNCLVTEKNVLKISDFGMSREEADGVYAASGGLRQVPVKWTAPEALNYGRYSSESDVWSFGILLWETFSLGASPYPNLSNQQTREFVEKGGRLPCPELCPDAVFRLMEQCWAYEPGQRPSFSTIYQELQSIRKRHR
# Chain of Receptor tyrosine-protein kinase erbB-4 (Homo sapiens) (Q15303 whole entry): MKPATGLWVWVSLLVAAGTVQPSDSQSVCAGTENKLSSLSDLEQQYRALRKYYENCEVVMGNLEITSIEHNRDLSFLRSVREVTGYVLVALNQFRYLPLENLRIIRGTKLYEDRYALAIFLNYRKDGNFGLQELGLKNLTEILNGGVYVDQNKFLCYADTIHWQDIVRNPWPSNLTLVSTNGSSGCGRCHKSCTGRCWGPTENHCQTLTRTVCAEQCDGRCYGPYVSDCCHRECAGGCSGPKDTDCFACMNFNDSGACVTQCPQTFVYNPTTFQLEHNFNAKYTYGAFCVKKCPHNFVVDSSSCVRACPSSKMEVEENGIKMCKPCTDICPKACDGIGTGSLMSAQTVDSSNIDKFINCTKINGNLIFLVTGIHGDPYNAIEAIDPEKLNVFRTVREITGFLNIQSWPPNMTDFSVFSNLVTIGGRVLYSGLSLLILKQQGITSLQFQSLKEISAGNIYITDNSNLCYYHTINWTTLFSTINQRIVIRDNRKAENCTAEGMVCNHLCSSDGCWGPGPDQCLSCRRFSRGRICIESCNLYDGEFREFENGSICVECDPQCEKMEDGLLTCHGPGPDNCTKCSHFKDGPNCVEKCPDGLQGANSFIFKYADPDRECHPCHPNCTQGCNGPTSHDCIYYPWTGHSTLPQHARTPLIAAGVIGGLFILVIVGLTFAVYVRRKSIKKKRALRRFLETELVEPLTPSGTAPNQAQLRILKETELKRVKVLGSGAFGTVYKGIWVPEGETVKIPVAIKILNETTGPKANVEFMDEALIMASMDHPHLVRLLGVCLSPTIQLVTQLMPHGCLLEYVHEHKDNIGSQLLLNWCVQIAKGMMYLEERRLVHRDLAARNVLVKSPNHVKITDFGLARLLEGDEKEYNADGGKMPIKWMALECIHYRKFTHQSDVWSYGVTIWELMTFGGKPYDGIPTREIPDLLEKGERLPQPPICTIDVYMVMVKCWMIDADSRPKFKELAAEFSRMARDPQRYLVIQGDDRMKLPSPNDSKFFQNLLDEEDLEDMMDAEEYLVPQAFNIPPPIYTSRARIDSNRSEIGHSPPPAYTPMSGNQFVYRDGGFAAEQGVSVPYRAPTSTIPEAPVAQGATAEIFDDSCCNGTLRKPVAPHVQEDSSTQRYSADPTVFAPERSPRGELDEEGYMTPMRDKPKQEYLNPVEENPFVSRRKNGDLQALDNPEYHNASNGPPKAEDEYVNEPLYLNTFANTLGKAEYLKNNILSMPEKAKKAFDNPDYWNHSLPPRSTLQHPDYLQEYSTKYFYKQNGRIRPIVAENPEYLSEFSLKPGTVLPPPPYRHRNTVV
# Chain of Fibroblast growth factor receptor 2 (Homo sapiens) (P21802 22-821 limits assumed): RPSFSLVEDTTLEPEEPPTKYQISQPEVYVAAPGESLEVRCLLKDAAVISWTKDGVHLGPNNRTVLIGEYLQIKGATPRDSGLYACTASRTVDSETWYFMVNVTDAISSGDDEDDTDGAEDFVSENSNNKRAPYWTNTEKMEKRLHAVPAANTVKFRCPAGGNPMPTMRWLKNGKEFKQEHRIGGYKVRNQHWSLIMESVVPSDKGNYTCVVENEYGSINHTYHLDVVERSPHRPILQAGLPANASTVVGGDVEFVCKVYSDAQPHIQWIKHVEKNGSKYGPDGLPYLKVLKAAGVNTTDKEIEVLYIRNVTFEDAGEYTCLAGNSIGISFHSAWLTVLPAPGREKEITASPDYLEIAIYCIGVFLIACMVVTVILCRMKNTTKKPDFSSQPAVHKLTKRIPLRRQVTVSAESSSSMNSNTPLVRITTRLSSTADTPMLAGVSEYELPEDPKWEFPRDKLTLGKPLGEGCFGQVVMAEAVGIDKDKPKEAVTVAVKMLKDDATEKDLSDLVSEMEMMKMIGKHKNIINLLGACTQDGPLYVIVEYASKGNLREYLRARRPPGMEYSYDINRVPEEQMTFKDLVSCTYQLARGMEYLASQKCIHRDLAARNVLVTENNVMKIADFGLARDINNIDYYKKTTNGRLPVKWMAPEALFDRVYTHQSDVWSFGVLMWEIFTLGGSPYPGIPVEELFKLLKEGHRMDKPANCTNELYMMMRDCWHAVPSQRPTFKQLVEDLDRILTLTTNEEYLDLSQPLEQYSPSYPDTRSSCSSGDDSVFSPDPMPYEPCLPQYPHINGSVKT
# Chain of Fibroblast growth factor receptor 3 (Homo sapiens) (P22607 23-806 limits assumed): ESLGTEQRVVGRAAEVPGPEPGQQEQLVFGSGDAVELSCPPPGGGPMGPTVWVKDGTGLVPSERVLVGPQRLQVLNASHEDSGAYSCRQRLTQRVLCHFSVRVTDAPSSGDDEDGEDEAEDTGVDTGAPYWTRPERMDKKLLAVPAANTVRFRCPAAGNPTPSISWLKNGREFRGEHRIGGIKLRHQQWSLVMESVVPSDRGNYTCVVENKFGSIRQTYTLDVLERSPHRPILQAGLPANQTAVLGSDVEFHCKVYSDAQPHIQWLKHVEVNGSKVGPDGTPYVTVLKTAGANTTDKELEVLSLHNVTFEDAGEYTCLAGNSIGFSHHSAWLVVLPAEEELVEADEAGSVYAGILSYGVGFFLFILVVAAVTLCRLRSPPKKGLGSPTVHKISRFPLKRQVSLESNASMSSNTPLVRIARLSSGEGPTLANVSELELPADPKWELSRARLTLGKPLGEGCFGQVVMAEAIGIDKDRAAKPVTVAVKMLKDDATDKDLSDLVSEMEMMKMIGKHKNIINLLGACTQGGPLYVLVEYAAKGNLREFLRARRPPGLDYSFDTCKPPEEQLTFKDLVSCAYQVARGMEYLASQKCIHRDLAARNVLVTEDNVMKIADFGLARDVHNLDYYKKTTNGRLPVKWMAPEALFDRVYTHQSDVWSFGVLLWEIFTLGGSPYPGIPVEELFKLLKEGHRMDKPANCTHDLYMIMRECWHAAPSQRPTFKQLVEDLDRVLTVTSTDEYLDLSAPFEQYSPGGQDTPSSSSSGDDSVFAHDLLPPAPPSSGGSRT
SMILES,inhibition [1],inhibition [2],inhibition [3],inhibition [4],inhibition [5],inhibition [6],inhibition [7],inhibition [8],inhibition [9],inhibition [10],inhibition [11],inhibition [12],inhibition [13],inhibition [14],inhibition [15],inhibition [16],inhibition [17],inhibition [18],inhibition [19],inhibition [20]
COc1ccc(-c2nn3ncccc3c2-c2ccnc(Nc3ccc4c(c3)OCCO4)n2)cc1,35%,1.77%,6.41%,-0.35%,15.6%,0.95%,17.2%,55.9%,108%,1.56%,11.8%,4.35%,7.51%,-2.89%,11.2%,3.13%,22.1%,3.94%,12.6%,1.59%
CC(C)COC(=O)c1ccc2c(c1)/C(=C/Nc1ccc(S(N)(=O)=O)cc1)C(=O)N2,-4.93%,0.34%,-4.87%,-1.38%,1.51%,-2.55%,-0.17%,-2.58%,-2.34%,0.76%,11.1%,-0.89%,-0.27%,0.13%,4.86%,-0.6%,17.3%,0.1%,10.8%,4.93%
CCOc1ccc2c(-c3ccnc(Nc4cccc(C(F)(F)F)c4)n3)cnn2n1,9.64%,3.96%,2.33%,1.01%,2.81%,4.13%,2.54%,7.09%,6.85%,1.8%,7.63%,2.3%,2.59%,2.54%,7.08%,3.04%,7.12%,2.18%,5.74%,-0.43%
NS(=O)(=O)c1ccc(N/N=C2\C(=O)Nc3ccc4ncccc4c32)cc1,29.1%,2.75%,-3.76%,2.29%,13.2%,1.33%,-2.88%,11.4%,10.4%,3.38%,22.8%,2.15%,6.75%,10.8%,41%,27.5%,69.8%,26.1%,70.7%,-0.17%
COc1ccc(CNC(=O)c2ccc(-c3cc(-c4nnc(C)o4)ccc3C)cc2)cc1,10.6%,-0.7%,0.39%,1.69%,-0.88%,3.57%,10.7%,2.27%,7.19%,2.8%,4.77%,1.89%,2.09%,3.05%,2.33%,3.51%,5.88%,2.91%,5.29%,3.34%
COC(=O)Nc1nc2ccc(S(=O)(=O)c3ccc(NC(=O)Nc4cc(C(F)(F)F)ccc4F)cc3)cc2[nH]1,14.7%,5.22%,0.8%,2.15%,3.46%,0.46%,-2.51%,9.54%,12.2%,3.79%,2.04%,2.47%,2.5%,3.55%,2.11%,2.63%,7.81%,4.85%,4.38%,-1.95%
CCn1cc(-c2ccnc3[nH]ccc23)c(-c2cccc(NC(=O)Nc3ccc(OCc4ccccc4)cc3)c2)n1,-2.78%,0.02%,0.9%,-1.27%,3.47%,2.85%,2.75%,9.5%,63.5%,0.08%,5.87%,0.81%,2.87%,-0.96%,-2.55%,-0.49%,0.34%,-0.88%,0.39%,-0.55%
CNC(=O)c1cncc(/C=C/c2ccccc2Cl)c1,8.47%,-1.27%,1.05%,-0.2%,4.63%,0.54%,5.61%,3.2%,8.96%,2.91%,3.78%,0.21%,0.02%,-1%,-1.84%,-1.98%,4.23%,0.84%,1.98%,1.47%
COc1ccc2[nH]c3c4[nH]c5ccc(OC)cc5c4c4c(c3c2c1)C(=O)NC4=O,17.6%,0.84%,-4.62%,-0.01%,4.21%,1.76%,5.83%,14.5%,45.9%,29.1%,67.7%,3.43%,10.4%,1.76%,3.2%,4.75%,16.4%,7.7%,15.2%,2.26%
CCCN1CCC(c2ccc(Nc3nc(Nc4cc(F)ccc4C(N)=O)c4cc[nH]c4n3)c(OC)c2)CC1,8.57%,7.06%,2.33%,3.08%,2.91%,5.68%,12.9%,34.8%,76.3%,77%,82.4%,62.5%,80.5%,2.31%,2.41%,3.25%,6.48%,3.99%,1.74%,-5.38%
NC(=O)c1sc(-n2cnc3ccc(C(F)(F)F)cc32)cc1OCc1ccccc1Br,7.8%,7.23%,4.9%,-1.54%,0.48%,1.83%,1.49%,6.27%,10.9%,2.63%,2.2%,1.79%,2.43%,4.99%,5.11%,4.53%,4.28%,5.08%,3.54%,4.08%
CCc1nn2ncccc2c1-c1ccnc(NC2CC2)n1,5.11%,2.18%,3.88%,1.21%,3.43%,3.58%,5.82%,3.42%,8.22%,0.5%,4.48%,1.57%,2.04%,1.58%,7.38%,8.21%,10.7%,6.71%,11%,4.64%
Cc1cccc2c1NC(=O)/C2=N\Nc1ccc(S(N)(=O)=O)cc1,5.1%,5.12%,2.12%,1.36%,2.09%,0.78%,1.05%,11.5%,11%,1.4%,0.93%,2.06%,2.97%,6.31%,5.84%,7.75%,3.25%,3.97%,3.33%,2.12%
